Source: PubChem BioAssay
A selection follows.
aSyn 5UTR act = Activators via SNCA 5'UTR binding, MLPCN. alpha-synuclein 5'UTR reporter, activators screen. activity score, % (tested at 7.5 µM), hits read low. 300,000 compounds, 7.1% hits. AID 1814; in the data active = activity score below about -60%
Of the large screens only hits and unclear results are named; the others gave an inactive call.

O=C(Nc1nc2ccc(S(=O)(=O)N3CCCC3)cc2s1)C1CCCCC1	none
Cn1cccc1/C=N/NC(=O)c1ccccn1	aSyn 5UTR act -71
COc1cccc(-c2nnc3sc(-c4ccco4)nn23)c1	aSyn 5UTR act -95
Nc1ccc2c(c1)C(=O)c1ccccc1C2=O	aSyn 5UTR act -145
O=C(N/N=C/C(Br)=C/c1ccccc1)c1ccccc1[N+](=O)[O-]	aSyn 5UTR act -76
Cc1nn2c(-c3ccccc3)ccnc2c1-c1ccccc1	aSyn 5UTR act -139.5
O=C(NC1CCCCC1)c1cc(-c2ccc(Cl)cc2)on1	aSyn 5UTR act -115
O=C(NCc1ccco1)Nc1ccc(Br)cc1	aSyn 5UTR act -119
N#Cc1ccccc1COc1ccc(/C=C/C(=O)O)cc1	none
O=C(Nc1ccc(F)cc1F)c1cccc(C(=O)Nc2ccc(F)cc2F)n1	none
COc1ccc2nc(NC(=O)C3CCN(C(=O)c4ccco4)CC3)sc2c1	aSyn 5UTR act -73
N/C(=N\OC(=O)COc1ccc(Cl)cc1Cl)c1cccnc1	aSyn 5UTR act -146.3
O=C(NC(=S)Nc1cccc2[nH]ncc12)c1ccccc1	aSyn 5UTR act -176
COc1ccc(/C=C/C(=O)NC(=S)Nc2ccccn2)cc1	aSyn 5UTR act -94
CCS(=O)(=O)N1Cc2ccccc2CC1C(=O)Nc1ccc(F)c(F)c1 (stereo not drawn)	aSyn 5UTR act -88
O=[N+]([O-])c1ccc(N2CCN(c3ccccc3)CC2)cc1	aSyn 5UTR act -80
CCOC(=O)c1[nH]c2ccc(C)cc2c1N	aSyn 5UTR act -233.7
Cc1ccccc1NC(=O)c1ccccc1O	aSyn 5UTR act -117.7
O=C(C1CCCCN1S(=O)(=O)c1ccccc1[N+](=O)[O-])N1CCCC1 (stereo not drawn)	aSyn 5UTR act -62
C/C(=N\NC(=O)c1ccoc1C)c1cccnc1	aSyn 5UTR act -117.3
COc1ccc(O)c(-c2cc(-c3ccc(F)cc3)n[nH]2)c1	aSyn 5UTR act -121
CCN(CC)C(=N)/C(C#N)=N/Nc1ccc(C)cc1	aSyn 5UTR act -136
Cc1ccn2cc(C(=O)Nc3nnc(C)s3)nc2c1	aSyn 5UTR act -110.9
COc1cccc(-c2nc3ccc(C(=O)N4CCCC(O)C4)cc3o2)c1 (stereo not drawn)	aSyn 5UTR act -91
O=C(O)C(=O)/C(=C\c1ccc(Cl)cc1)c1ccc2ccccc2n1	aSyn 5UTR act -226
C/C(Cl)=C/CSc1nn2c(=O)c3ccccc3nc2s1	aSyn 5UTR act -99.9
CCCC(=O)NC(c1ccc(C(C)C)cc1)c1ccc2cccnc2c1O (stereo not drawn)	none
CSc1ccccc1OCc1cc(C(=O)N(C)Cc2ccc(C)o2)no1	aSyn 5UTR act -123.3
CSc1nc(-c2ccc(Cl)cc2)nn1S(=O)(=O)c1ccc(Cl)cc1	aSyn 5UTR act -73.7
O=C(N/N=C/c1ccc(C(F)(F)F)cc1)c1ccc(O)cc1	aSyn 5UTR act -85
CN(C1=C(NC(=O)c2ccc(Cl)cc2)C(=O)c2ccccc2C1=O)c1ccccc1	aSyn 5UTR act -83.4
CC(C)(C)c1csc(N/N=C/c2ccc(O)cc2)n1	aSyn 5UTR act -164.7
Cc1c(C)n(CCc2ccccc2)c2ncnc(NCCCO)c12	aSyn 5UTR act -140.8
COc1ccc(-n2cc3ccc([N+](=O)[O-])cc3n2)cc1	aSyn 5UTR act -91
CCOC(=O)c1sc(Nc2nc3c(OC)cccc3s2)nc1C	aSyn 5UTR act -164.3
Nc1c(C(=O)N2CCOCC2)sc2nc3c(cc12)CCCC3	none
CC(C)c1ccc2[nH]c(O)c(N=NC(=O)c3ccc(CSc4nncn4C)cc3)c2c1	aSyn 5UTR act -71.8
COCCNC(=O)c1cc(-c2cccs2)on1	aSyn 5UTR act -289
Nc1cc(-c2ccc(Cl)cc2)nn1-c1ccccc1	aSyn 5UTR act -138.2
Cc1ccc(C(C)(C)NC(=O)C2CCC(=O)N(C3CCCCCC3)C2)cc1 (stereo not drawn)	aSyn 5UTR act -146.9
CCCCOc1ccc(C(=O)N2CCCCCC2)cc1	aSyn 5UTR act -80
Cc1cccc(-c2noc(CN(C)C(=O)c3ccco3)n2)c1	aSyn 5UTR act -65
CC1CCCC(C)N1C(=O)CSc1nnc(-c2cccs2)o1 (stereo not drawn)	aSyn 5UTR act -82
Cc1cc(NCc2ccccc2)n2ncc(-c3ccccc3)c2n1	aSyn 5UTR act -71.5
O=C(NC(=S)NC1CCCCCC1)c1cncc(Br)c1	aSyn 5UTR act -168
O=C(O)c1ccc(N/N=C2/CCCc3ccccc32)cc1	aSyn 5UTR act -81.6
Clc1ccc(SCc2nc3ccccc3[nH]2)cc1	aSyn 5UTR act -112.1
COc1ccccc1C(=O)Oc1ccccc1C(=O)Nc1ccccc1	aSyn 5UTR act -162.9
CCN(CC)c1cc(C)c2cc(NC(=O)c3ccccc3OC)ccc2n1	aSyn 5UTR act -75
O=C(NCCc1c[nH]c2ccccc12)c1cc(Cl)c2c(c1)OCO2	aSyn 5UTR act -110
Cc1csc(NC(=O)c2nc3nccc(C)n3n2)n1	aSyn 5UTR act -147
O=C(CN1C(=O)c2ccccc2S1(=O)=O)c1ccc2c(c1)OCCO2	none
CSc1nc(-c2ccc(Cl)cc2)nn1S(=O)(=O)c1ccccc1	aSyn 5UTR act -73.6
CC(C)c1ccccc1-n1c(SCC(=O)c2ccc3c(c2)NC(=O)CO3)nc2ccccc2c1=O	none
Cc1nc2sc(C(=O)c3ccccc3)c(N)c2c(C)c1C	aSyn 5UTR act -68
Cc1cc(N)c(-n2cc3c(=O)n(C)c(=O)n(C)c3c2)cc1C	aSyn 5UTR act -133.7
Cc1cccnc1NC(=S)Nc1ccc(Br)cc1Cl	aSyn 5UTR act -174
C/C(=N\Nc1ccc([N+](=O)[O-])cc1)c1ccc(N)cc1	aSyn 5UTR act -101.1
CC(=O)Nc1cccc(NC(=O)c2cc(-c3cccnc3)nc3ccc(Br)cc23)c1	aSyn 5UTR act -62.4
CCSc1nnc(NC(=O)c2cccs2)s1	aSyn 5UTR act -138
CCc1nnc(NC(=O)c2nc(S(=O)(=O)Cc3cccc(C)c3)ncc2Cl)s1	aSyn 5UTR act -114
Cn1cc(C(=O)N/N=C/c2c(O)ccc3ccccc23)ccc1=O	none
O=[N+]([O-])c1ncccc1OCc1ccc(Cl)c(Cl)c1	aSyn 5UTR act -121.3
c1ccc(-c2n[nH]c(-c3ccccn3)n2)nc1	aSyn 5UTR act -63
COc1cc2cc(C#N)c(SCC(=O)N3CCOCC3)nc2cc1OC	aSyn 5UTR act -74
Brc1ccc(C2=NC(Cc3ccccc3)CO2)cc1 (stereo not drawn)	aSyn 5UTR act -176
O=C(O)/C=C/C(=O)Nc1ccc2nccnc2c1	aSyn 5UTR act -75
COc1cc(NC(C)=O)ccc1NC(=O)c1cc2ccccc2o1	aSyn 5UTR act -82.9
C=CCn1cccc(C(=O)Nc2ccc(SC)cc2)c1=O	aSyn 5UTR act -155.1
CC(/C=N/Nc1nc2ccccc2[nH]1)=C\c1ccccc1	aSyn 5UTR act -70.0
CNc1ccccc1C(=O)OCC(=O)c1ccccc1	aSyn 5UTR act -71
Cc1ccccc1C(=O)Oc1ccc(-c2csnn2)cc1	aSyn 5UTR act -68
O=c1[nH]c(N/N=C/c2ccc(O)cc2)nc2ccccc12	aSyn 5UTR act -157.8
O=[N+]([O-])c1ccc(N=Nc2c(Cl)cc(O)cc2Cl)cc1	none
S=c1nc(-c2ccc(Br)cc2)oc2c1CCCC2	aSyn 5UTR act -183.8
COc1ccc(NC(=O)c2ccccc2)c([N+](=O)[O-])c1	aSyn 5UTR act -144.1
COc1cccc(C2=N/C(=C\N(C)C)C(=O)O2)c1	aSyn 5UTR act -133
CC1CCN(c2ccc(NC(=O)c3cccnc3Cl)cc2)CC1	aSyn 5UTR act -69.1
CO/N=C/c1ccc(Oc2ccc(C)cc2)c([N+](=O)[O-])c1	aSyn 5UTR act -90
COc1cc(N)ccc1NC(=O)c1cc2ccccc2o1	aSyn 5UTR act -135.6
